In PubChem BioAssay (Tox21):
Values joined by “and” are separate entries in the source; they are usually repeats but may differ in a detail not shown here. Equal entries are not always repeated. Inconclusive results are not listed. More than one record can exist for a structure, and the calls need not agree. Active and inactive are the calls of the source. The call rests on the fitted dose curve; in most records, active means well fitted curve in the direction sought with a large enough effect in the repeat runs; inconclusive means weak or mixed curves; inactive means no such curve, though single readings can be large; an effect the other way counts as inactive or inconclusive.

How the values were obtained:
[1] = qHTS RealTime-Glo MT Cell Viability Assay in HepG2 cells - 40 hour (AID 1224870); further: nearly all actives have a fitted effect of over 50% in size
Method in brief: (§1)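 HepG2 cells mixed with RealTime-Glo MT reagents (NanoLuc plus cell-permeant prosubstrate) were seeded at 600 cells/well, incubated 5 h at 37 C/5% CO2, then pinned with compounds in DMSO; nonlytic luminescence tracked viability during 40 h treatment.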

[2] = A CellTox Green Cytotoxicity Assay to monitor cytotoxicity in HEK293 cells - 40 hour (AID 1224871); further: nearly all actives have a fitted effect of over 45% in size
Method in brief: (§2)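 Real-time, in one plate: 600 HEK293 cells/well with dead-cell DNA dye, pinned compound after 5 h, 37 C incubation over 40 h; viable cells give no appreciable fluorescence.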

[3] = qHTS RealTime-Glo MT Cell Viability Assay in HEK293 cells - 16 hour (AID 1224872); further: nearly all actives have a fitted effect of over 50% in size; further: potency means the concentration at half of the fitted maximal effect
Method in brief: (§3)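 Quantitative high-throughput screen of the Tox21 10K library in HEK293: cells and RealTime-Glo reagents plated together, compound added at 5 h, luminescence monitored through 40 h at 37 C.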

[4] = qHTS RealTime-Glo MT Cell Viability Assay in HepG2 cells - 8 hour (AID 1224873); further: nearly all actives have a fitted effect of over 55% in size
Method in brief: as §1

[5] = qHTS RealTime-Glo MT Cell Viability Assay in HEK293 cells - 40 hour (AID 1224874); conditions: RealTime-Glo luminescence; max response: stronger effect = lower value; further: nearly all actives have a fitted effect of over 50% in size; further: potency means the concentration at half of the fitted maximal effect
Method in brief: (§4)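 Kinetic, non-lysing viability readout. Seed HEK293 (600/well) with reagent, incubate 5 h at 37 C/5% CO2, pin 23 nL compound in DMSO, incubate at 37 C, read luminescence at 0, 8, 16, 24, 32, 40 h.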

[6] = A CellTox Green Cytotoxicity Assay to monitor cytotoxicity in HEK293 cells - 24 hour (AID 1224875); further: series mostly up to about 77 µM; nearly all actives have a fitted effect of over 45% in size
Method in brief: as §2

[7] = A CellTox Green Cytotoxicity Assay to monitor cytotoxicity in HepG2 cells - 16 hour (AID 1224876); further: nearly all actives have a fitted effect of over 45% in size
Method in brief: (§5)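 Cytotoxicity was tracked as dead-cell DNA fluorescence in HepG2 cells treated with test compounds at 37 C; each time-point value comes from one kinetic series spanning 0, 8, 16, 24, 32 and 40 h.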

[8] = qHTS RealTime-Glo MT Cell Viability Assay in HepG2 cells - 32 hour (AID 1224877); further: nearly all actives have a fitted effect of over 55% in size
Method in brief: (§6)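 Compound treatment began 5 h after plating HepG2 cells (600/well) with NanoLuc luciferase and prosubstrate. Plates stayed at 37 C for 40 h; luminescence was captured at six time points, 0 h through 40 h.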

[9] = A CellTox Green Cytotoxicity Assay to monitor cytotoxicity in HepG2 cells - 24 hour (AID 1224878); further: nearly all actives have a fitted effect of over 45% in size
Method in brief: as §5

[10] = A CellTox Green Cytotoxicity Assay to monitor cytotoxicity in HepG2 cells - 40 hour (AID 1224879); further: nearly all actives have a fitted effect of over 40% in size
Method in brief: as §5

[11] = A CellTox Green Cytotoxicity Assay to monitor cytotoxicity in HEK293 cells - 32 hour (AID 1224881); further: nearly all actives have a fitted effect of over 40% in size
Method in brief: as §2

[12] = A CellTox Green Cytotoxicity Assay to monitor cytotoxicity in HepG2 cells - 0 hour (AID 1224882); further: nearly all actives have a fitted effect of over 35% in size
Method in brief: as §5

[13] = A CellTox Green Cytotoxicity Assay to monitor cytotoxicity in HEK293 cells - 8 hour (AID 1224884); further: nearly all actives have a fitted effect of over 35% in size
Method in brief: as §2

[14] = qHTS RealTime-Glo MT Cell Viability Assay in HepG2 cells - 16 hour (AID 1224885); further: nearly all actives have a fitted effect of over 50% in size
Method in brief: as §6

[15] = qHTS RealTime-Glo MT Cell Viability Assay in HEK293 cells - 8 hour (AID 1224887)
Method in brief: as §4

[16] = qHTS RealTime-Glo MT Cell Viability Assay in HepG2 cells - 0 hour (AID 1224889); further: nearly all actives have a fitted effect of over 50% in size; further: potency means the concentration at half of the fitted maximal effect
Method in brief: as §6

[17] = A CellTox Green Cytotoxicity Assay to monitor cytotoxicity in HEK293 cells - 16 hour (AID 1224888); further: nearly all actives have a fitted effect of over 35% in size
Method in brief: as §2

[18] = qHTS RealTime-Glo MT Cell Viability Assay in HEK293 cells - 0 hour (AID 1224880)
Method in brief: as §4

[19] = A CellTox Green Cytotoxicity Assay to monitor cytotoxicity in HepG2 cells - 32 hour (AID 1224883); further: nearly all actives have a fitted effect of over 50% in size
Method in brief: as §5

[20] = qHTS RealTime-Glo MT Cell Viability Assay in HEK293 cells - 24 hour (AID 1224886)
Method in brief: as §3
On the % scale 0 is the no-effect control and ±100 the full control effect.

CC1=NN(c2ccccc2)C(=O)C1
inactive: outcome [1] | Potency [2] | Potency [3] | outcome [4] | max response [5] -0.0619% and 3.79% and -1.74% | Potency [6] | Potency [7] | outcome [8] | Potency [9] | Potency [10] | Potency [11] | Potency [12] | Potency [13] | Potency [14] | Potency [15] | Potency [16]

CCCCC/C(C=O)=C\c1ccccc1
inactive: outcome [1] | Potency [2] | Potency [3] | outcome [4] | max response [5] -12% and 4.41% and 0.735% | Potency [6] | Potency [7] | outcome [8] | Potency [9] | Potency [10] | Potency [11] | Potency [12] | Potency [13] | Potency [14] | Potency [15] | Potency [17] | Potency [16]

Nc1cccc(N)c1
inactive: outcome [1] | Potency [2] | Potency [3] | outcome [4] | max response [5] 6.95% and 5.34% and 0.651% | Potency [6] | Potency [7] | outcome [8] | Potency [9] | Potency [10] | Potency [18] | Potency [11] | Potency [12] | Potency [19] | Potency [13] | Potency [14] | Potency [20] | Potency [15] | Potency [17] | Potency [16]

C[C@]12C=CC(=O)C=C1CC[C@@H]1[C@@H]2C(=O)C[C@@]2(C)[C@H]1CC[C@]2(O)C(=O)CO
inactive: outcome [1] | Potency [2] | Potency [3] | outcome [4] | max response [5] -10.3% and 0.237% and 8.61% | Potency [6] | Potency [7] | outcome [8] | Potency [9] | Potency [10] | Potency [11] | Potency [12] | Potency [13] | Potency [14] | Potency [20] | Potency [15] | Potency [17]
active: Potency [16] 22 µM and 17.4 µM

CC1=C(/C=C/C(C)=C/C=C/C(C)=C/C(=O)O)C(C)(C)CCC1
inactive: outcome [1] | Potency [2] | Potency [3] | outcome [4] | max response [5] -20% and -18.8% and -12.7% | Potency [7] | outcome [8] | Potency [9] | Potency [10] | Potency [18] | Potency [11] | Potency [12] | Potency [19] | Potency [13] | Potency [14] | Potency [20] | Potency [15] | Potency [17] | Potency [16]

COc1ccccc1O
inactive: outcome [1] | Potency [2] | Potency [3] | outcome [4] | max response [5] 18.7% and 1.57% and 2.8% | Potency [6] | Potency [7] | outcome [8] | Potency [9] | Potency [10] | Potency [11] | Potency [12] | Potency [13] | Potency [14] | Potency [15] | Potency [17] | Potency [16]

Oc1cccc(O)c1
inactive: outcome [1] | Potency [2] | Potency [3] | outcome [4] | max response [5] -0.181% and -6.38% and 1.58% | Potency [6] | Potency [7] | outcome [8] | Potency [9] | Potency [10] | Potency [18] | Potency [11] | Potency [12] | Potency [19] | Potency [13] | Potency [14] | Potency [20] | Potency [15] | Potency [16]

COc1ccc(C(=O)c2ccccc2)c(O)c1
inactive: outcome [1] | Potency [2] | outcome [4] | max response [5] -12.2% and 5.78% | Potency [6] | Potency [7] | outcome [8] | Potency [9] | Potency [10] | Potency [18] | Potency [11] | Potency [12] | Potency [13] | Potency [14] | Potency [15] | Potency [17] | Potency [16]
active: Potency [5] 7.76 µM
inactive and 21.9 µM (active): Potency [3]

NC(=O)N/N=C/c1ccc([N+](=O)[O-])o1
inactive: outcome [1] | Potency [2] | Potency [3] | outcome [4] | max response [5] -0.165% | Potency [6] | Potency [7] | outcome [8] | Potency [9] | Potency [10] | Potency [18] | Potency [11] | Potency [12] | Potency [19] | Potency [13] | Potency [14] | Potency [20] | Potency [15] | Potency [16]

CC1(C)O[C@@H]2[C@@H](CO[C@@]3(COS(N)(=O)=O)OC(C)(C)O[C@@H]23)O1
inactive: outcome [1] | Potency [2] | Potency [3] | outcome [4] | max response [5] -1.97% | Potency [6] | Potency [7] | outcome [8] | Potency [9] | Potency [10] | Potency [18] | Potency [11] | Potency [12] | Potency [19] | Potency [13] | Potency [14] | Potency [20] | Potency [15] | Potency [16]

C=C(C)OC(C)=O
inactive: outcome [1] | Potency [2] | Potency [3] | outcome [4] | max response [5] 5.33% and 0.384% | Potency [6] | Potency [7] | outcome [8] | Potency [9] | Potency [10] | Potency [11] | Potency [12] | Potency [19] | Potency [13] | Potency [14] | Potency [15] | Potency [16]

C=CCOC(=O)CC(C)C
inactive: outcome [1] | Potency [2] | Potency [3] | outcome [4] | max response [5] 4.01% and 4.38% | Potency [6] | Potency [7] | outcome [8] | Potency [9] | Potency [10] | Potency [18] | Potency [11] | Potency [12] | Potency [13] | Potency [14] | Potency [15] | Potency [16]

Cc1cccc2ccccc12
inactive: outcome [1] | Potency [2] | Potency [3] | outcome [4] | max response [5] 3.52% and 3.07% | Potency [7] | outcome [8] | Potency [9] | Potency [10] | Potency [18] | Potency [11] | Potency [12] | Potency [19] | Potency [13] | Potency [14] | Potency [20] | Potency [15] | Potency [17] | Potency [16]
